High-throughput results: PubChem, National Center for Advancing Translational Sciences (NCATS)
EPAC1 ag: agonists of human EPAC1; EPAC1 agonist qHTS, biochemical assay; response scale: 100% = response to 6.5 mM cAMP; Potency, µM (highest dose often 154 µM), for inactives: top-dose activation, actives largely listed as activators; actives 0.073% (n = 360,000); also: nearly all actives have a fitted effect of over 60% in size
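Nucleotide exchange assay: 100 nM EPAC1 with 250 nM Rap1B loaded with BODIPY-GDP and 50 uM GDP, room temperature. Fluorescence (480/540 nm) read every 5 min for 30 min; signal change normalized to 6.5 mM cAMP as full agonist.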
USP1 inh: blocks the human USP1/UAF1 deubiquitinase complex; Potency, µM (doses to about 57.1 µM), for the others: top-dose activity change, negative = inhibition, actives largely listed as inhibitors; recombinant USP1/UAF1, Ub-Rhodamine cleavage fluorescence; O94782; actives 0.23% (n = 390,000); also: % is scaled to controls: 0 for no effect and ±100 for the full control effect; nearly all actives have a fitted effect of over 60% in size
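1 nM enzyme complex + cpd, 15 min RT; start with Ub-Rho 150nM final; kinetic fluorescence ex 480/em 540, 6 reads q60 s. Buffer 50mM HEPES pH 7.8, 0.5mM EDTA, 0.1 mg/ml BSA, 1mM TCEP, 0.01% Tween-20.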
EPAC1 antag: blocks human EPAC1 exchange factor. actives 0.14% (n = 360,000). O95398. Potency, µM (highest dose often 115 µM), for inactives: at the top dose activity change, negative = inhibition, most hits filed as inhibitors. AID 720709. EPAC1 GEF assay, Rap1b-BODIPY-GDP exchange fluorescence;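 also: plate controls were vehicle for no effect and positive control for full effect; nearly all actives have a fitted effect of over 50% in size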
BRCA1 expr up: activators of BRCA1 expression; actives 1.1% (n = 380,000); Potency, µM (doses to about 46.1 µM), inactives show top-dose activation, usual class: activators; AID 624202; MCF7-BRCA1-FFLuc reporter, luminescence, 48 h; response scale: scaled: vehicle 0%, 10 µM genistein 100%; also: nearly all actives have a fitted effect of over 80% in size
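48 h compound treatment of MCF7-BRCA1-FFLuc cells (phenol-red free MEM, 37 °C), then 15 min with luciferase substrate and luminescence imaging.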
EPAC2 antag: EPAC2 (human) antagonism. Potency, µM (top dose mostly 114 µM), inactives show at the highest dose activity, negative = inhibition, actives largely listed as inhibitors. EPAC2 GEF exchange of Rap1B-BODIPY-GDP, fluorescence. Q8WZA2. actives 0.18% (n = 360,000); also: % is scaled to controls: 0 for no effect and ±100 for the full control effect; nearly all actives have a fitted effect of over 45% in size
EPAC2 ag: EPAC2 (human) agonism; EPAC2 activation, biochemical qHTS; response scale: 100% = 6.5 mM cAMP response; actives 0.079% (n = 360,000); Potency, µM (series often up to 154 µM), for the others: top-dose activation, hits mostly activators; AID 720711; Q8WZA2; also: nearly all actives have a fitted effect of over 50% in size
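Compounds were added across a concentration range to EPAC2 (100 nM), RAP1B-BODIPY-GDP (250 nM) and GDP (50 uM). After 5 min at room temperature, fluorescence was recorded at 5-min intervals for 30 min.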
* marks the source's active call; other numbers are inactive results. An excerpt weighted towards active compounds, which were near 1.4% of everything screened. Calls follow the shape of the dose curve; as a rule, active = well fitted curve in the direction sought with a large enough effect; inconclusive = small, poorly fitted or top-dose-only effect, or another doubt; inactive = no such curve, though single readings can be large; an effect the other way counts as inactive or inconclusive. Potency is read from the fitted curve at half-maximal effect.

Cc1ccc(/C=C2\C(=O)NC(=S)N(c3cccc(F)c3)C2=O)o1 was read as EPAC1 ag 6%, USP1 inh inconclusive, EPAC1 antag inconclusive, BRCA1 expr up -25%, EPAC2 antag 26% and EPAC2 ag 0%.
O=[N+]([O-])c1ccc(N(CCO)CCO)c2c1no[n+]2[O-] was read as EPAC1 ag -111%, USP1 inh 52%, EPAC1 antag 56µM*, BRCA1 expr up -81%, EPAC2 antag inconclusive and EPAC2 ag -114%.
O=C(c1cc2ccccn2n1)N1CCN(Cc2ccccc2)CC1 was read as EPAC1 ag -3%, USP1 inh -19%, EPAC1 antag 17%, BRCA1 expr up 10µM*, EPAC2 antag 5% and EPAC2 ag 3%.
`CCCCNC(=O)c1c(N)n(CCCOC)c2nc3ccccc3nc12` gave EPAC1 ag 7%, USP1 inh 11µM*, EPAC1 antag inconclusive, BRCA1 expr up -49%, EPAC2 antag inconclusive and EPAC2 ag 10%.
`Nc1c2c(nc3sc4c(c13)CCCC4)CCCCC2` gave EPAC1 ag -12%, USP1 inh -8%, EPAC1 antag -3%, BRCA1 expr up inconclusive, EPAC2 antag -1% and EPAC2 ag 5%.
ClCCN(CCCl)c1ccc(/C=C/c2sc3ccccc3[n+]2CCCCI)cc1 was read as BRCA1 expr up 17%.
Screening O=C1NC(=O)C(=Cc2cn(CCOc3ccc4c(c3)OCO4)c3ccccc23)C(=O)N1 returned EPAC1 ag 5%, USP1 inh 153%, EPAC1 antag 1%, BRCA1 expr up -32%, EPAC2 antag 43% and EPAC2 ag 100µM*.
`CN1CCN(c2ccc([N+](=O)[O-])c3no[n+]([O-])c23)CC1` gave EPAC1 ag -89%, USP1 inh 110%, EPAC1 antag inconclusive, BRCA1 expr up -82%, EPAC2 antag -10% and EPAC2 ag -66%.
CCOP(=O)(OCC)c1ccc2c(c1)C(=O)c1ccccc1CC2 was read as EPAC1 ag 0%, EPAC1 antag -2%, BRCA1 expr up 11%, EPAC2 antag inconclusive and EPAC2 ag 2%.
`O=C(c1cc2ccccn2n1)N1CCC2(CC1)OCCO2` gave EPAC1 ag -5%, USP1 inh -12%, EPAC1 antag 2%, BRCA1 expr up 4%, EPAC2 antag 3% and EPAC2 ag -4%.
For C[C@@H]1C(=O)O[C@H]2C[C@@]34[C@H]5C[C@@H](C(C)(C)C)[C@]36[C@@H](OC(=O)[C@@H]6O)O[C@@]4(C(=O)O5)[C@]21O the results were EPAC1 ag 0%, USP1 inh -7%, EPAC1 antag 3%, BRCA1 expr up 9%, EPAC2 antag 3% and EPAC2 ag -3%.
For Cc1cccc(N2C(=O)/C(=C/c3ccc(CN(CCC#N)S(C)(=O)=O)o3)C(=O)NC2=S)c1 the results were EPAC1 ag 0%, USP1 inh 25µM*, EPAC1 antag inconclusive, BRCA1 expr up -9%, EPAC2 antag 4% and EPAC2 ag 4%.
`Nc1c2c(nc3sc4c(c13)CCCC4)CCCC2` gave EPAC1 ag -8%, USP1 inh -18%, EPAC1 antag inconclusive, BRCA1 expr up 4.5µM*, EPAC2 antag 7% and EPAC2 ag -2%.
Screening COCCNC(=O)c1c(N)n(CCC(C)C)c2nc3ccccc3nc12 returned EPAC1 ag -4%, USP1 inh inconclusive, EPAC1 antag 45µM*, BRCA1 expr up -72%, EPAC2 antag 79µM* and EPAC2 ag 5%.
Screening C[C@H]1CN([C@@H](C)CO)C(=O)c2cc(-c3cccnc3)cnc2O[C@H]1CN(C)Cc1ccc(Oc2ccccc2)cc1 returned EPAC1 ag -3%, USP1 inh inconclusive, EPAC1 antag -7%, BRCA1 expr up -6%, EPAC2 antag -7% and EPAC2 ag 7%.
